Measurements published in PubChem BioAssay (EPA / NIEHS).
Records with an inconclusive call do not appear. Active and inactive are the calls of the source. The calls were made as follows: active = hit-call score of the fitted dose curve at least 0.9, where 1 is the maximum; inconclusive = response in the unintended direction; inactive = score below 0.9.

Columns and labels:
[1] = VALA_TUBHUV_Antagonist_TubuleLength: VALA Sciences human Umbilical Vein Endothelial Tubule Formation (TUBHUV) Antagonism Assay (AID 2284325)
In short: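 HUVEC–HDF co-culture (1:3) pre-grown 3 days with 10 ng/ml VEGF, then 3 days with compound plus VEGF. Fixed, nuclear and CD31 stained; total tubule length by imaging versus 0.1% DMSO; suramin 100 uM positive control.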

[2] = VALA_TUBIPS_Antagonist_CellCount: Viability Assessment in the VALA Sciences human iPS-derived Endothelial Tubule Formation (TUBIPS) Antagonism Assay (AID 2284335)
[3] = VALA_TUBIPS_Agonist_CellCount: Viability Assessment in the VALA Sciences human iPS-derived Endothelial Tubule Formation (TUBIPS) Agonism Assay (AID 2284338)
[4] = VALA_MIGHUV1_ScratchOnly_WoundArea: VALA Sciences human Umbilical Vein Endothelial Cell Migration (MIGHUV) Assay, Area of Scratch Wound Inhibited Recovery (AID 2284336)
Method: VALA_MIGHUV1_ScratchOnly is a cell-based, multiplexed assay that uses umbilical vein-derived endothelial cells (HUVEC). Measurements were taken 24 hours after chemical dosing in a 96-well plate.VALA_MIGHUV1_ScratchOnly_WoundArea is the one of two assay components measured from the VALA_MIGHUV1_ScratchOnly assay. It is designed to make measurements of endothelial migration, a form of morphology reporter, as detected with fluorescence intensity signals by HCS Fluorescent Imaging technology. Data from the assay component VALA_MIGHUV1_ScratchOnly_WoundArea was analyzed at the endpoint, VALA_MIGHUV1_ScratchOnly_WoundArea, in the positive analysis fitting direction relative to DMSO as the negative control and baseline of activity. Using a type of morphology reporter, gain-of-signal activity can be used to understand developmental effects. To generalize the intended target to other relatable targets, this assay endpoint is annotated to the neurodevelopment intended target family, where the subfamily is migration.
Cells were seeded on 384-well microplates (day-0) at a density of 9000 cells per well for detection of wound area recovery or 4000 cells per well for detection of beta-catenin (CTNB) immunoreactivity and incubated in Endothelial Cell Growth Medium (CAI, San Diego; catalog 211-500). […]

Structure (SMILES) | outcome [1] | AC50 [2] | AC50 [3] | outcome [2] | outcome [4] | outcome [3]
Oc1cc(Cl)ccc1Oc1ccc(Cl)cc1Cl | inactive | 0.00562 µM (active) | 7.53 µM (active) | – | – | –
O=S(=O)(O)C(F)(F)C(F)(F)C(F)(F)C(F)(F)C(F)(F)C(F)(F)C(F)(F)C(F)(F)F | – | – | – | inactive | inactive | inactive
